High-throughput results from PubChem BioAssay.
esBAF inh – blocks esBAF chromatin remodeling in mouse ES cells; Bmi1-luciferase knock-in reporter, 24 h; 100% = twice the neutral-well signal; reporter increase, % at 12.5 µM; 2% of 350,000 active; AID 602393; in the data active = activation above about 40%; inconclusive = no clear call, values can overlap the other calls;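 note: 0% = median of the plate's neutral control wells and 100% = double that signal; a rise in the Bmi1 reporter signal indicates esBAF inhibition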
MITF TRPM1 inh – reduces MITF-dependent TRPM1 promoter luciferase signal. SK-MEL-5 TRPM1 promoter luciferase, 24 h. inhibition, % at 12.5 µM. 0.83% of 330,000 active;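 active = mean inhibition across replicates of 60% or more, whatever share of single replicates reaches that level; inconclusive = some that reach 60%, reason not given; inactive = mean inhibition across replicates below 60%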
Wnt bcat act – activators of Wnt/beta-catenin signaling. Wnt/beta-catenin reporter cell assay, activator, plate reader. activation, % at 9.35 µM. 1.2% of 300,000 active; in the data active = activation above about 30%, passing the limit was not always enough; inconclusive = no clear call, values can overlap the other calls;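 note: 0% = neutral control wells and 100% = positive control wells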
C2C12 statin – suppressors of simvastatin-induced myotoxicity in C2C12 myotubes; 0.78% of 330,000 active; rescue of ATP level, % at 7.49 µM; ATP luminescence, 48 h; scaled: DMSO 0, geranylgeraniol control 100; AID 602340;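 active = mean ATP rescue above about 67%, or every replicate alone reaching that limit, limit read from the data, passing the limit was not always enough; inconclusive = no clear call, values can overlap the other calls; inactive = mean under the limit and some replicate under it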;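 note: myotubes were challenged with 10 µM simvastatin during compound exposure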
MITF act – increases MITF-driven TRPM1 promoter luciferase signal; 0.75% of 300,000 active; AID 588334; SK-MEL-5 TRPM1-promoter luciferase, 24 h; % of positive control, neutral wells = 0; activation, % at 12.5 µM;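 active = mean activation of at least 80% with every replicate also reaching 80%; inconclusive = mean reaches 80% but some replicate falls short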;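 note: 0% = neutral control wells and 100% = parthenolide positive control wells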
EBV LMP1 NFkB – reduces LMP1-driven NF-kappaB luciferase signal; 0.69% of 350,000 active; LMP1-induced NF-kappaB luciferase reporter cells, luminescence; inhibition, % at 12.5 µM; in the data active = inhibition above about 41%; inconclusive = no clear call, values can overlap the other calls;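 note: 0% = neutral control wells and 100% = reference inhibitor control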
* hit, by the source's call. In the library only some 4% were active in any assay of this set; here they are far more common.

CCOc1cccc(-c2c(C(=O)N/N=C(\C)c3ccccn3)nnn2-c2nonc2N)c1 was read as esBAF inh -33, MITF TRPM1 inh 61*, Wnt bcat act -3, C2C12 statin 13, MITF act -61 and EBV LMP1 NFkB 65*.
COc1ccc(S(=O)(=O)N2CCOCC2)cc1C(=O)N(C)Cc1ccccc1F was read as esBAF inh 0, Wnt bcat act -2, C2C12 statin -3 and EBV LMP1 NFkB 32.
`Cc1ccc(S(=O)(=O)NN=Cc2ccccc2Cl)cc1` gave esBAF inh -6, Wnt bcat act 34*, C2C12 statin 3 and EBV LMP1 NFkB -14.
CC(C)(C)c1ccc(OCC(=O)N/N=C/c2cc(Br)ccc2OC(=O)c2ccco2)cc1 was read as esBAF inh -3, MITF TRPM1 inh 42, C2C12 statin 135*, MITF act -43 and EBV LMP1 NFkB 10.
Cc1cc(C)c(OCCn2ccnc2)c(C)c1 was read as esBAF inh -7, MITF TRPM1 inh -6, Wnt bcat act -1, C2C12 statin -8, MITF act 5 and EBV LMP1 NFkB 73*.
Cc1ccc2[nH]c(C(=O)Nc3ccc(F)cc3)cc2c1 was read as esBAF inh 62*, MITF TRPM1 inh -64, Wnt bcat act 10, C2C12 statin -8, MITF act 70 and EBV LMP1 NFkB 7.
O=C(Cc1ccccc1)N1C[C@H]2[C@@H](c3ccccc31)[C@H](CO)N2C(=O)C1CC1 was read as esBAF inh -2 and C2C12 statin -15.
For COc1ccc(NC(=O)Nc2nnc(-c3cccs3)s2)cc1 the results were MITF TRPM1 inh -93, Wnt bcat act 41*, MITF act 98* and EBV LMP1 NFkB -38.
Cc1ccc(-c2nnn(CC(=O)N(Cc3cccs3)C(C(=O)NC3CCCC3)c3ccncc3)n2)cc1 (stereo not given) was read as esBAF inh inconclusive, MITF TRPM1 inh 73*, Wnt bcat act -2, C2C12 statin 22, MITF act -72 and EBV LMP1 NFkB -4.
`c1ccc2c(c1)CCCC2C1=NCCN1` (stereo not given) gave esBAF inh 3, MITF TRPM1 inh 1, Wnt bcat act 1, C2C12 statin 9, MITF act 0 and EBV LMP1 NFkB 79*.
COc1ccc(-n2nc3c(N4CCC(C(=O)NCC(C)c5ccccc5)CC4)nnc(C)c3c2C)cc1 (stereo not given) was read as esBAF inh 9, MITF TRPM1 inh 68*, Wnt bcat act -4, C2C12 statin -22, MITF act -69 and EBV LMP1 NFkB 1.
For COc1cc(/C=C/C(=O)OCC(=O)NC(=O)NCc2ccco2)ccc1OC(F)F the results were esBAF inh -5, MITF TRPM1 inh 7, Wnt bcat act 2, C2C12 statin 4, MITF act -7 and EBV LMP1 NFkB -1.
Screening COc1cc(Cl)cc(C(c2c(C(=O)O)[nH]c3ccccc23)c2c(C(=O)O)[nH]c3ccccc23)c1O returned esBAF inh -7, MITF TRPM1 inh 19, Wnt bcat act -2, C2C12 statin -4, MITF act -16 and EBV LMP1 NFkB 48*.
N/C(=N\OC(=O)c1ccc(Cl)cc1)c1ccn[nH]1 was read as esBAF inh -27, MITF TRPM1 inh -78, Wnt bcat act 49*, C2C12 statin -1, MITF act inconclusive and EBV LMP1 NFkB 32.
Screening CC(=O)Nc1cc(-c2ccc(Cl)cc2)[nH]n1 returned esBAF inh 74*, MITF TRPM1 inh -27, Wnt bcat act -2, C2C12 statin 8, MITF act 25 and EBV LMP1 NFkB -21.
`CC(C)N1CC2(CC(c3ccccc3C(F)(F)F)=NO2)CN1C(=O)c1ccc(C(C)(C)C)cc1` (stereo not given) gave esBAF inh 0, Wnt bcat act -2, C2C12 statin -15 and EBV LMP1 NFkB 13.
Screening CCOc1ccc(N=C(/C(C(=O)C(=O)N2CCOCC2)=C(\O)c2ccccc2)c2ccccc2)cc1 returned esBAF inh 68*, MITF TRPM1 inh -85, Wnt bcat act 10, C2C12 statin 0, MITF act 87* and EBV LMP1 NFkB -13.
`COc1cccc(C(=O)NCC(=O)OCC(=O)C(C)(C)C)c1` gave MITF TRPM1 inh -16, Wnt bcat act 0, MITF act 13 and EBV LMP1 NFkB 1.
`Cc1ccccc1/C(N)=N/OC(=O)/C=C/c1ccccc1` gave esBAF inh 38, MITF TRPM1 inh -58, Wnt bcat act 77*, C2C12 statin -5, MITF act 58 and EBV LMP1 NFkB -17.
Screening C[C@H](O)C#Cc1ccc2c(c1)O[C@H](CN(C)Cc1ccc(-c3ccccc3)cc1)[C@@H](C)CN([C@H](C)CO)S2(=O)=O returned esBAF inh 8 and C2C12 statin -81.
For O=C(Oc1ccc(N2C(=O)CCC2=O)cc1)c1ccco1 the results were esBAF inh -4, MITF TRPM1 inh 4, C2C12 statin 5, MITF act -3 and EBV LMP1 NFkB 0.
Screening COc1ccccc1N(C)C(=O)c1cc(S(=O)(=O)N2CCCC2)cn1C returned esBAF inh -8, MITF TRPM1 inh 7, Wnt bcat act 1, C2C12 statin -9, MITF act -5 and EBV LMP1 NFkB -2.
`CCCCC(=O)NC(c1ccccc1OC)c1ccc2cccnc2c1O` (stereo not given) gave MITF TRPM1 inh 78*, Wnt bcat act -2, MITF act -77 and EBV LMP1 NFkB 66*.
CCCCOC(=O)Nc1ccc(N2CCCCC2)cc1 was read as esBAF inh 8, MITF TRPM1 inh -86, Wnt bcat act 74*, C2C12 statin -4 and EBV LMP1 NFkB -23.
Screening COc1ccc(/C=C2\SC(=S)N(CCC(=O)Nc3ccccc3C(=O)O)C2=O)cc1 returned esBAF inh -35, MITF TRPM1 inh 6, Wnt bcat act -3, C2C12 statin 5, MITF act -11 and EBV LMP1 NFkB 34.
`COc1cccc(NC(=O)c2ccc(N3C(=O)C4CCC(C)CC4C3=O)cc2)c1` (stereo not given) gave esBAF inh 1, MITF TRPM1 inh -5, Wnt bcat act -2, C2C12 statin 5, MITF act 4 and EBV LMP1 NFkB -2.
`Cc1cc(C(=O)CN2C(=O)NC3(CCCc4ccccc43)C2=O)c(C)n1C` (stereo not given) gave esBAF inh 0, MITF TRPM1 inh 0, Wnt bcat act 3, MITF act -1 and EBV LMP1 NFkB -3.
Screening CCOc1ccccc1Oc1coc2cc(OC(=O)c3ccco3)ccc2c1=O returned esBAF inh -9, MITF TRPM1 inh 3, C2C12 statin 37, MITF act -4 and EBV LMP1 NFkB 3.
Screening CCOC(=O)c1cccc(NC(=O)C2CCCO2)c1 (stereo not given) returned esBAF inh 0, MITF TRPM1 inh 7, Wnt bcat act -5, C2C12 statin 102*, MITF act -5 and EBV LMP1 NFkB -1.
For N/C(=N\N=C\c1ccc(O)cc1)c1nonc1N the results were MITF TRPM1 inh -60, Wnt bcat act 49*, MITF act 65 and EBV LMP1 NFkB -32.
